# PubChem BioAssay (NCATS)
# Where “and” joins values, the source holds several entries; their conditions need not be identical. Equal entries are not always repeated. Inconclusive results are not listed. Entries that show only a call come without a potency. Calls of active or inactive are those of the source. Unless noted, calls follow the shape of the full dose curve.
# What was measured:
# [1] = qHTS for Inhibitors of the Functional Ribonucleoprotein Complex (vRNP) of Lassa (LASV) Arenavirus: LASV Primary Screen - GLuc reporter signal (AID 1347082; calls by dose curve; tested in HEK293 reporter line; also: nearly all actives have a fitted effect of over 60% in size)
# [2] = qHTS for Inhibitors of the Functional Ribonucleoprotein Complex (vRNP) of Lassa (LASV) Arenavirus: Viability assay - alamar blue signal for LASV Primary Screen (AID 1347083; calls by dose curve; tested in HEK293 reporter line; also: nearly all actives have a fitted effect of over 80% in size)
# [3] = qHTS for Inhibitors of the Functional Ribonucleoprotein Complex (vRNP) of Lymphocytic Choriomeningitis Arenaviruses (LCMV): Viability assay - alamar blue signal for LCMV Primary Screen (AID 1347085; calls by dose curve; tested in HEK293 reporter line; also: nearly all actives have a fitted effect of over 80% in size)
# [4] = target: Nucleoprotein (Lymphocytic choriomeningitis virus (strain Armstrong)) (UniProt P09992); assay: qHTS for Inhibitors of the Functional Ribonucleoprotein Complex (vRNP) of Lymphocytic Choriomeningitis Arenaviruses (LCMV): LCMV Primary Screen - GLuc reporter signal (AID 1347086); also: nearly all actives have a fitted effect of over 70% in size
# [5] = test system: Zika virus NS2B-NS3 protease; assay: Primary screen GU AMC qHTS for Zika virus inhibitors (AID 1347154; active = well fitted curve in the direction sought with a large enough effect; an effect the other way counts as inactive or inconclusive; also: nearly all actives have a fitted effect of over 70% in size)
# Procedure, shortened: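 Unlinked Zika NS2B hydrophilic domain–NS3 protease complex at 25 nM in 10 mM Tris-HCl pH 8.0, 0.01% Tween 20, with an AMC peptide substrate. Fluorescence change (340/450 nm) over 15 min at room temperature, normalized to controls, fitted to 4-parameter Hill.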
# [6] = Primary qHTS for small molecule stabilizers of the endoplasmic reticulum resident proteome: Secreted ER Calcium Modulated Protein (SERCaMP) assay (AID 1508630; active = well fitted curve in the direction sought with a large enough effect; an effect the other way counts as inactive or inconclusive)
# Procedure, shortened: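 GLuc-SERCaMP-expressing SH-SY5Y cells, pretreated 16 h with compound, are challenged with thapsigargin to empty ER calcium stores; after 4 h, coelenterazine is added directly to the medium and luminescence is imaged.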
# [7] = qHTS for inhibitors of Rabies Virus screened against the NCATS CANVASS Library (AID 1347402)
# [8] = Validation screen for inhibitors of Lassa infection (AID 463096)
# [9] = Primary qHTS for inhibitors of SARS-S pseudo-typed particle cell entry (AID 1479145); also: nearly all actives have a fitted effect of over 45% in size
# [10] = Primary qHTS for Huh7 cytotoxicity: counterscreen for inhibitors of MERS-S pseudotyped particle cell entry (AID 1479147); settings: outcome: dose series up to 57.1 µM unless noted
# [11] = Primary qHTS for inhibitors of MERS-S pseudo-typed particle cell entry (AID 1479149); also: nearly all actives have a fitted effect of over 60% in size
# [12] = Primary qHTS for Vero E6 cytotoxicity: counterscreen for inhibitors of SARS-S pseudo-typed particle cell entry (AID 1479150); settings: outcome: dose series up to 57.1 µM unless noted
# [13] = Cytotoxicity counterscreen for inhibitors of SARS-CoV-2 cell entry (AID 1645845); also: nearly all actives have a fitted effect of over 50% in size
# Procedure, shortened: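 HEK293-ACE2 cells (Expi293F stably expressing human ACE2) seeded overnight, then compound for 1 h plus 48 h at 37C. Viability as ATP content by luminescence; normalized to wells with cells and media-only wells.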
# [14] = Primary qHTS to identify inhibitors of SARS-CoV-2 cell entry (AID 1645846); settings: activity change, negative = inhibition: at 57.1 µM (top of the series) unless noted; also: nearly all actives have a fitted effect of over 45% in size
# Procedure, shortened: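 Luminescence readout (Bright-Glo luciferase) 48 h after pseudoparticle addition. HEK293-ACE2 cells, 1500/well; compound pre-incubation 1 h; Normalized to spike PP and bald PP.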
# [15] = Inducers of the Endoplasmic Reticulum Stress Response (ERSR) in human glioma: Validation (AID 504836; active = well fitted curve in the direction sought with a large enough effect; an effect the other way counts as inactive or inconclusive)
# Procedure, shortened: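 Stably transfected U87-MG glioma cells carrying a GRP78-based luciferase sensor; 16 h compound incubation. Luminescence end-point read 10 min after Bright-Glo addition at room temperature.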
# [16] = target: Alpha-galactosidase (Coffea arabica) (UniProt Q42656); assay: Counterscreen for Glucocerebrosidase Inhibitors: qHTS Assay for Coffee Bean alpha-Galactosidase at pH 4.5 (AID 957; active = well fitted curve in the direction sought with a large enough effect; an effect the other way counts as inactive or inconclusive)
# Procedure, shortened: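 AC50 values derive from Hill-equation modeling of concentration-response data, normalized to no-enzyme and full-activity controls. The pH 4.5 citrate assay used 2 nM coffee bean enzyme and 80 uM fluorogenic substrate for 20 min.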
# [17] = target: Alpha-galactosidase (Coffea arabica) (UniProt Q42656); assay: Counterscreen for Glucocerebrosidase Inhibitors: qHTS Assay for Coffee Bean alpha-Galactosidase at pH 5.9 (AID 998; active = well fitted curve in the direction sought with a large enough effect; an effect the other way counts as inactive or inconclusive)
# Procedure, shortened: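 Green coffee bean enzyme (2 nM) with 4-methylumbelliferyl alpha-D-galactopyranoside (80 uM) in 50 mM citric acid, 0.005% Tween-20, pH 5.9, 20 min at room temperature; compounds 0.7 nM–77 uM. Stopped at pH 10, fluorescence Ex365/Em440; Hill-fit AC50.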
# [18] = Confirmatory qHTS to identify inhibitors of SARS-CoV-2 cell entry (AID 1645844); also: potency is read from the fitted curve at half-maximal effect; nearly all actives have a fitted effect of over 45% in size
# Procedure, shortened: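 HEK293-ACE2 cells were pretreated 1 h with compound, then infected with MLV-based pseudoparticles bearing C-terminally truncated Wuhan-Hu-1 spike for 48 h at 37C; luciferase luminescence normalized to spike PP and bald PP wells.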
# [19] = VSVG counterscreen qHTS to identify inhibitors of SARS-CoV-2 cell entry (AID 1645847); also: potency is read from the fitted curve at half-maximal effect; nearly all actives have a fitted effect of over 65% in size
# Procedure, shortened: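 HEK293-ACE2 cells (Expi293F stably expressing human ACE2) were pretreated with compound for 1 h at 37 °C, then infected with MLV-based VSV-G pseudotyped particles for 48 h. Luciferase luminescence was normalized to VSV-G PP and bald PP wells.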
# Nucleoprotein (Lymphocytic choriomeningitis virus (strain Armstrong)), sequence (P09992 whole entry, looked up): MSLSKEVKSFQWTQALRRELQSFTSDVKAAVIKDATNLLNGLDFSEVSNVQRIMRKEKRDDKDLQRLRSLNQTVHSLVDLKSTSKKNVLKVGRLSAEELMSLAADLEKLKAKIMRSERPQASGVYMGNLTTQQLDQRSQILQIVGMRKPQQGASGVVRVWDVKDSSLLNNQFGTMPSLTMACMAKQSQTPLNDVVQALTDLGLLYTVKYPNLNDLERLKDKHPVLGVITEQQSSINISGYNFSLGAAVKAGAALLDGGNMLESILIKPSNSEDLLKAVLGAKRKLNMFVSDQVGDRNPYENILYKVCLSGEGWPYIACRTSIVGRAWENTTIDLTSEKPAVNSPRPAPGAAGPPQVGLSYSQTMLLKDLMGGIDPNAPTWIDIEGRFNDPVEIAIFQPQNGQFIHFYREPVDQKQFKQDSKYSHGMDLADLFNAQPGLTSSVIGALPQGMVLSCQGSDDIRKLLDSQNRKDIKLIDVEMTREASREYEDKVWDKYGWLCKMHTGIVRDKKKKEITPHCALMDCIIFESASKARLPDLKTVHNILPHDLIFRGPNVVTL
# Alpha-galactosidase (Coffea arabica), sequence (Q42656 whole entry, looked up): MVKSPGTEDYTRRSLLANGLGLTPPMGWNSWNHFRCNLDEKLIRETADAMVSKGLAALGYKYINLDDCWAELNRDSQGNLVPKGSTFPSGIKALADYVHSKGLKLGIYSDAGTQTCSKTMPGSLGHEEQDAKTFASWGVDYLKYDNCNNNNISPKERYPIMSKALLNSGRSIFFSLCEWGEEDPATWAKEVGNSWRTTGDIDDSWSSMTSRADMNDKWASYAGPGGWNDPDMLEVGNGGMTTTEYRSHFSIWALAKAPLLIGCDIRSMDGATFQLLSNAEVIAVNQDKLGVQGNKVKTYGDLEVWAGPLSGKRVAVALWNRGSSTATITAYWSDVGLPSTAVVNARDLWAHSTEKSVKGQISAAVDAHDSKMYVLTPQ
compound,measurement,setting,value
COc1ccc2[nH]c3c(c2c1)CCNC3C (stereo not drawn),Potency,[1],inactive
same,Potency,[2],inactive
same,Potency,[3],inactive
same,Potency,[4],inactive
same,Potency,[5],inactive
same,Potency,[6],inactive
CCC(=O)Nc1ccccc1,Potency,[1],inactive
same,Potency,[2],inactive
same,Potency,[3],inactive
same,Potency,[4],inactive
C=C(C)[C@@H]1CC[C@]2(C(=O)O)CC[C@]3(C)C(CCC4[C@@]5(C)CC[C@H](O)C(C)(C)C5CC[C@]43C)C12 (stereo partly drawn),Potency,[1],inactive
same,Potency,[2],inactive
same,Potency,[3],inactive
same,Potency,[4],inactive
CCCCc1ccc(O)cc1,Potency,[1],inactive
same,Potency,[2],inactive
same,Potency,[3],inactive
same,Potency,[4],inactive
CC(C)=CCC/C(C)=C/COc1c2occc2cc2ccc(=O)oc12,Potency,[1],inactive
same,Potency,[2],inactive
same,Potency,[3],inactive
same,Potency,[4],inactive
CCCCCCCCCCCCCCCCCC(=O)NCC(COP(=O)([O-])OCC[N+](C)(C)C)OCC (stereo not drawn),Potency,[1],inactive
same,Potency,[2],inactive
same,Potency,[3],inactive
same,Potency,[4],inactive
O=C(O)Cc1c[nH]c2ccccc12,Potency,[1],inactive
same,Potency,[2],inactive
same,Potency,[3],inactive
same,Potency,[4],inactive
same,outcome,[7],inactive
O=c1cc(-c2ccc(O)c(O)c2)oc2cc(O[C@@H]3O[C@H](CO)[C@@H](O)[C@H](O)[C@H]3O)cc(O)c12,Potency,[1],inactive
same,Potency,[2],inactive
same,Potency,[3],inactive
same,Potency,[4],inactive
same,outcome,[7],inactive
NC(=O)c1cc[n+](CC2=C(C(=O)O)N3C(=O)[C@@H](NC(=O)[C@@H](c4ccccc4)S(=O)(=O)[O-])[C@H]3SC2)cc1,Potency,[8],inactive
same,Potency,[1],inactive
same,Potency,[2],inactive
same,Potency,[3],inactive
same,Potency,[4],inactive
same,Potency,[9],inactive
same,outcome,[10],inactive
same,Potency,[11],inactive
same,outcome,[12],inactive
same,Potency,[13],inactive
same,"activity change, negative = inhibition",[14],2.35%
CN1C2CCC1CC(OC(=O)C(CO)c1ccccc1)C2 (stereo not drawn),Potency,[8],inactive
same,Potency,[1],inactive
same,Potency,[2],inactive
same,Potency,[3],inactive
same,Potency,[4],inactive
same,Potency,[13],inactive
same,"activity change, negative = inhibition",[14],-16.5%
COc1cc(C)c(C=CC(C)=CC=CC(C)=CC(=O)O)c(C)c1C,Potency,[1],inactive
same,Potency,[2],inactive
same,Potency,[3],inactive
same,Potency,[4],inactive
same,Potency,[9],inactive
same,outcome,[10],inactive
same,Potency,[11],inactive
same,outcome,[12],inactive
same,Potency,[13],inactive
same,Potency,[14],inactive
N[C@H](CO)C(=O)O,Potency,[8],inactive
same,outcome,[15],inactive
same,Potency,[1],inactive
same,Potency,[2],inactive
same,Potency,[3],inactive
same,Potency,[4],inactive
same,Potency,[9],inactive
same,outcome,[10],inactive
same,Potency,[11],inactive
same,outcome,[12],inactive
same,Potency,[13],inactive
same,Potency,[14],inactive
CC(C)[N+]1(C)[C@@H]2CC[C@H]1CC(OC(=O)C(CO)c1ccccc1)C2 (stereo partly drawn),Potency,[1],inactive
same,Potency,[2],inactive
same,Potency,[3],inactive
same,Potency,[4],inactive
same,Potency,[9],inactive
same,outcome,[10],inactive
same,Potency,[11],inactive
same,outcome,[12],inactive
same,Potency,[13],inactive
same,"activity change, negative = inhibition",[14],2.78%
CC(=O)O[C@H]1CC2(C)[C@@H](C[C@@H](O)[C@H]3[C@@]4(C)CC[C@@H](O)[C@@H](C)[C@@H]4CC[C@@]32C)C1=C(CCC=C(C)C)C(=O)O (stereo partly drawn),Potency,[8],inactive
same,outcome,[15],inactive
same,Potency,[1],inactive
same,Potency,[2],inactive
same,Potency,[3],inactive
same,Potency,[4],inactive
same,Potency,[9],inactive
same,outcome,[10],inactive
same,Potency,[11],inactive
same,outcome,[12],inactive
same,Potency,[13],inactive
same,"activity change, negative = inhibition",[14],-17.3%
N[C@@H](Cc1ccc(O)c(O)c1)C(=O)O,outcome,[16],inactive
same,outcome,[17],inactive
same,outcome,[15],inactive
same,Potency,[1],inactive
same,Potency,[2],inactive
same,Potency,[3],inactive
same,Potency,[4],inactive
same,outcome,[9],inactive [at 0.573 µM]
same,outcome,[10],inactive [at 0.573 µM]
same,"activity change, negative = inhibition",[11],3.84% [at 0.573 µM] (inactive)
same,outcome,[12],inactive [at 0.573 µM]
same,Potency,[18],3.83 µM (active)
same,Potency,[13],inactive
same,Potency,[19],0.429 µM (active)
Cc1cc(O)c2c(c1)O[C@@]1(C)CC[C@H]3C(C)(C)CCCC34CO[C@@H]2[C@H]41 (stereo partly drawn),Potency,[1],inactive
same,Potency,[2],inactive
same,Potency,[3],inactive
same,Potency,[4],inactive
same,Potency,[9],inactive
same,outcome,[10],inactive
same,Potency,[11],inactive
same,outcome,[12],inactive
same,Potency,[13],inactive
same,"activity change, negative = inhibition",[14],-25.2%
O=C(O)Cc1c[nH]c2ccc(O)cc12,outcome,[16],inactive
same,outcome,[17],inactive
same,Potency,[8],inactive
same,outcome,[15],inactive
same,Potency,[1],inactive
same,Potency,[2],inactive
same,Potency,[3],inactive
same,Potency,[4],inactive
same,outcome,[7],inactive
CCOC(=O)[C@@H](N)Cc1ccc(-c2cc(O[C@H](c3ccc(Cl)cc3-n3ccc(C)n3)C(F)(F)F)nc(N)n2)cc1,Potency,[1],inactive
same,Potency,[2],inactive
same,Potency,[3],inactive
same,Potency,[4],inactive
same,Potency,[9],inactive
same,outcome,[10],inactive
same,Potency,[11],inactive
same,outcome,[12],inactive
same,Potency,[13],inactive
same,Potency,[19],19.2 µM (active)
CCN(C(=O)c1c(O)c2c(Cl)cccc2n(C)c1=O)c1ccccc1,Potency,[1],inactive
same,Potency,[2],inactive
same,Potency,[3],inactive
same,Potency,[4],inactive
same,Potency,[9],inactive
same,outcome,[10],inactive
same,Potency,[11],inactive
same,outcome,[12],inactive
same,Potency,[13],inactive
same,"activity change, negative = inhibition",[14],-55.1% and -33%
Nc1cc(Cl)c(NC2=NCCN2)c(Cl)c1,outcome,[16],inactive
same,Potency,[8],inactive
same,outcome,[15],inactive
same,Potency,[1],inactive
same,Potency,[2],inactive
same,Potency,[3],inactive
same,Potency,[4],inactive
same,Potency,[9],inactive
same,outcome,[10],inactive
same,Potency,[11],inactive
same,outcome,[12],inactive
same,Potency,[13],inactive
same,"activity change, negative = inhibition",[14],-17%
C[Se]CC[C@H](N)C(=O)O,Potency,[1],inactive
same,Potency,[2],inactive
same,Potency,[3],inactive
same,Potency,[4],inactive
same,Potency,[9],inactive
same,outcome,[10],inactive [at 26.4 µM]
same,Potency,[11],inactive
same,outcome,[12],inactive
same,Potency,[13],inactive
